In PubChem BioAssay (Tox21):
Records with an inconclusive call do not appear. Calls of active or inactive are those of the source. Unless noted, calls follow the shape of the full dose curve.

Columns and labels:
[1] = target: Progesterone receptor (Homo sapiens) (UniProt P06401); assay: qHTS assay to identify small molecule agonists of the progesterone receptor (PR) signaling pathway (AID 1346784); also: nearly all actives have a fitted effect of over 30% in size
How it was run: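 Agonist mode, quantitative HTS format in a HEK 293T line expressing a UAS-controlled beta-lactamase reporter; 16 hr compound exposure at 37C in 2% charcoal-stripped FBS, then LiveBLAzer B/G FRET fluorescence.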

[2] = target: Progesterone receptor (Homo sapiens) (UniProt P06401); assay: qHTS assay to identify small molecule antagonists of the progesterone receptor (PR) signaling pathway (AID 1346795; active = well fitted inhibition curve with a large enough effect in the signal ratio in the repeat runs, not every such curve was filed as active; the % refers to the signal ratio; also: potency is read from the fitted curve at half-maximal effect)
How it was run: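 HEK293T PR-UAS-bla reporter cells in charcoal-stripped serum (2%) received compound after a 6 hr settling period, followed by R5020 agonist at 1 nM final; 16 hr incubation preceded the FRET substrate step and fluorescence measurement.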

[3] = qHTS assay to identify small molecule antagonists of the progesterone receptor (PR) signaling pathway - cell viability counter screen (AID 1346798; active = well fitted curve in the direction sought with a large enough effect in the repeat runs; an effect the other way counts as inactive or inconclusive; also: series mostly up to about 92 µM; nearly all actives have a fitted effect of over 50% in size)
How it was run: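 Same-well multiplex: after 16 hr at 37C with compound and R5020 stimulation, HEK293T cells carrying a UAS-bla reporter received LiveBLAzer substrate (2 hr RT), then CellTiter-Glo (30 min RT) for luminescent viability.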

[4] = qHTS assay to identify small molecule agonists of the TGF-beta/Smad signaling pathway - cell viability counter screen (AID 1346829; active = well fitted curve in the direction sought with a large enough effect in the repeat runs; an effect the other way counts as inactive or inconclusive; also: top concentration of the series differs between compounds; nearly all actives have a fitted effect of over 45% in size)
How it was run: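 SBE-bla HEK 293T cells plated overnight, compound exposure 5 hr at 37 C. Viability read in the same wells by CellTiter-Glo luminescence after 30 min at room temperature, following the beta-lactamase read.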

[5] = qHTS assay to identify small molecule agonists of the TGF-beta/Smad signaling pathway (AID 1346859; active = well fitted activation curve with a large enough effect in the signal ratio in the repeat runs, not every such curve was filed as active; the % refers to the signal ratio; also: series mostly up to about 77 µM)
How it was run: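 Smad-responsive beta-lactamase reporter cells (HEK 293T) received compounds from DMSO stocks after overnight attachment, were incubated 5 hr, then treated 2 hr with FRET substrate before dual-emission fluorescence measurement (405 nm excitation).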

[6] = qHTS assay to identify small molecule antagonists of the TGF-beta/Smad signaling pathway - cell viability counter screen (AID 1346824; active = well fitted curve in the direction sought with a large enough effect in the repeat runs; an effect the other way counts as inactive or inconclusive; also: nearly all actives have a fitted effect of over 50% in size)
How it was run: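 SBE-bla HEK 293T cells were plated overnight at 37 C, then given compounds in DMSO plus TGF-beta1 (added as 0.25 ng/mL solution) for 5 hr. After the bla read, CellTiter-Glo was added to the same wells and luminescence read after 30 min at room temperature.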

[7] = target: Thyrotropin-releasing hormone receptor (Homo sapiens) (UniProt P34981); assay: qHTS assay to identify small molecule antagonists of the thyrotropin-releasing hormone receptor (TRHR) signaling pathway (AID 1346877; active = well fitted inhibition curve with a large enough effect in the repeat runs, not every such curve was filed as active; also: series mostly up to about 51 µM)
How it was run: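 Intracellular calcium fluorescence, read kinetically every second over 3 min, reports TRH-evoked signalling in HEK293 cells carrying TRHR. Test compounds were added 5 min ahead of a 1 nM TRH challenge.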

[8] = target: Thyrotropin-releasing hormone receptor (Homo sapiens) (UniProt P34981); assay: qHTS assay to identify small molecule agonists of the thyrotropin-releasing hormone receptor (TRHR) signaling pathway (AID 1346891);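 also: HEK293 cells expressing TRHR with calcium dye readout; series mostly up to about 58 µM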
How it was run: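 Agonist-mode calcium mobilisation screen: TRHR-transfected HEK293 cells cultured overnight (18 h), dye-loaded for 2 h at 37 °C, exposed to compounds, and monitored by fluorescence for 3 min.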

[9] = qHTS assay to identify small molecule agonists of the progesterone receptor (PR) signaling pathway - cell viability counter screen (AID 1346799); also: nearly all actives have a fitted effect of over 45% in size
How it was run: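 Counter screen for cytotoxicity: compound-treated PR-UAS-bla HEK293T cells (16 hr, 37C, 5% CO2) were assayed with CellTiter-Glo, luminescence measured after 30 min at room temperature.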

Measured: Potency

Chain of Thyrotropin-releasing hormone receptor (Homo sapiens) (P34981 whole entry, looked up): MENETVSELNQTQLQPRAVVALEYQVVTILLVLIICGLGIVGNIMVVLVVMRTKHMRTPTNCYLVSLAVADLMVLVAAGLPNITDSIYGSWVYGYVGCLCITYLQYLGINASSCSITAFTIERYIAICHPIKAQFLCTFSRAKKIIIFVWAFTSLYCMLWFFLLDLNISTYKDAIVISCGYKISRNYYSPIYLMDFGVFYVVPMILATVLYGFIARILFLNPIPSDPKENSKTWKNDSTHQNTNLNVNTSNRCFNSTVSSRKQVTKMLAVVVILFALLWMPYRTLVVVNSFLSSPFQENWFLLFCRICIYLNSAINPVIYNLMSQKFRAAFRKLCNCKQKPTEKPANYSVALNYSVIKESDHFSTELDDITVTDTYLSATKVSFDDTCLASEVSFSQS
Chain of Progesterone receptor (Homo sapiens) (P06401 whole entry, looked up): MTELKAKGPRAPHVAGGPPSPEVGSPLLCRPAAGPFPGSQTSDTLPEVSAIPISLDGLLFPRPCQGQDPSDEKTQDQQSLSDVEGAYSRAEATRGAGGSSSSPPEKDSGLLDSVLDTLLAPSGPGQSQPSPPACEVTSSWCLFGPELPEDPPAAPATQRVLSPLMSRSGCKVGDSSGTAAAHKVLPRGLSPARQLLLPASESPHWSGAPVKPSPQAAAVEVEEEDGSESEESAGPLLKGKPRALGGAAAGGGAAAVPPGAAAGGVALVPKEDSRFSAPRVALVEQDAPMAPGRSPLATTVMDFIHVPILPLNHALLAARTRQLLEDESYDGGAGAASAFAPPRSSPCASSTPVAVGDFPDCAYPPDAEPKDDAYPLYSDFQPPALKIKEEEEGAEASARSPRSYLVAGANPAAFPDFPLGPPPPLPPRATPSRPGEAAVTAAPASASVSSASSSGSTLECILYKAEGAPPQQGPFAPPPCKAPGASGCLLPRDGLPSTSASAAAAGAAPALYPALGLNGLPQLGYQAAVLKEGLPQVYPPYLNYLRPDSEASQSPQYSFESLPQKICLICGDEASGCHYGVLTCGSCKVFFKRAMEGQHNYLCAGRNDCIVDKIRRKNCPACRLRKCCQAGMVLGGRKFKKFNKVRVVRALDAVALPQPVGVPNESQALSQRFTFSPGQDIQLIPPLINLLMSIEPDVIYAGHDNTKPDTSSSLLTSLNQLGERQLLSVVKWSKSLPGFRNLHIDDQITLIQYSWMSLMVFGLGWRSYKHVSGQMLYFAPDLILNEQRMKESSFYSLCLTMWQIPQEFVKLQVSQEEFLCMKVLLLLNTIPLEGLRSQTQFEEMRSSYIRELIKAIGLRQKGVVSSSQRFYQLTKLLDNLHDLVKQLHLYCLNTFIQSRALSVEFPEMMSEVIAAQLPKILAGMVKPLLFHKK

CCN(CC)CCOC(=O)C(c1ccccc1)C1CCCCC1 (stereo not drawn)
inactive: [1] | [2] | [3] | [4] | [5]

CCN(CC)CCOC(=O)C(Cc1cccc2ccccc12)CC1CCCO1 (stereo not drawn)
not listed: [3] | [9]
inactive: all other assays above

CCCCC(CC)CN1C(=O)C2C3C=CC(C3)C2C1=O (stereo not drawn)
active: [2] 34.4 µM
inactive: all other assays above

O=C(c1ccc(F)cc1)C1CCN(CCn2c(=S)[nH]c3ccccc3c2=O)CC1
not listed: [2] | [3] | [5]
inactive: all other assays above

O=C(Nc1ccccc1)c1ccccc1O
not listed: [2] | [6] | [9]
inactive: all other assays above

CCc1cc(C2=C(C(=O)O)N(c3ccccc3C(F)(F)F)S(=O)(=O)c3ccccc32)cc2c1OCO2
inactive: [1] | [4] | [5] | [7] | [8]
